PubChem BioAssay (NCATS)
Inconclusive results are not listed. Values without a mark were called inactive. The source made the active and inactive calls. Calls follow the shape of the dose curve; as a rule, active = well fitted curve in the direction sought with a large enough effect; inconclusive = small, poorly fitted or top-dose-only effect, or another doubt; inactive = no such curve, though single readings can be large; an effect the other way counts as inactive or inconclusive.

How the values were obtained:
[1] = qHTS of pediatric cancer cell lines to identify multiple opportunities for drug repurposing: Primary screen for OHS-50 cells (AID 1347103); also: nearly all actives have a fitted effect of over 40% in size; also: potency is read from the fitted curve at half-maximal effect
In short: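 Cells (500-1,000/well) rested 5 h, then received compounds for 48 h; metabolically active cells were measured by CellTiter-Glo luminescence. Final concentrations spanned up to 46 µM (MIPE, 11-point) or 0.59 nM-46 µM (NPC, 8-point) in primary screens, 11-point in follow-ups.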

[2] = qHTS of pediatric cancer cell lines to identify multiple opportunities for drug repurposing: Primary screen for RD cells (AID 1347104); also: nearly all actives have a fitted effect of over 55% in size; also: potency is read from the fitted curve at half-maximal effect
In short: (§1)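 Plated cells (500-1,000 per well, growth media) were allowed to settle for 5 hours, treated with compound dilutions for 48 hours, then lysed with CellTiter-Glo for 15 min at room temperature before luminescence reading.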

[3] = qHTS of pediatric cancer cell lines to identify multiple opportunities for drug repurposing: Primary screen for control Hh wild type fibroblast cells (AID 1347106);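 also: series mostly up to about 46 µM; a drop in luminescence marks cytotoxicity and a rise apparent proliferation; nearly all actives have a fitted effect of over 55% in size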
In short: (§2)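 Cells (500-1,000/well) in growth media were settled 5 h at 37 degrees C, then given compounds for 48 h. Viability was read as CellTiter-Glo luminescence. Primary runs used MIPE at 11 points (0.78 nM-46 µM) and NPC at 8 points (0.59 nM-46 µM); follow-ups used 11 points.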

[4] = qHTS of pediatric cancer cell lines to identify multiple opportunities for drug repurposing: Primary screen for Rh30 cells (AID 1347107); also: nearly all actives have a fitted effect of over 75% in size; also: potency is read from the fitted curve at half-maximal effect
In short: as §2

[5] = qHTS of pediatric cancer cell lines to identify multiple opportunities for drug repurposing: Primary screen for Rh41 cells (AID 1347108); also: nearly all actives have a fitted effect of over 70% in size; also: potency is read from the fitted curve at half-maximal effect
In short: as §1

[6] = qHTS of pediatric cancer cell lines to identify multiple opportunities for drug repurposing: Confirmatory screen for BT-12 cells (AID 1347112); also: nearly all actives have a fitted effect of over 55% in size; also: potency is read from the fitted curve at half-maximal effect
In short: as §2

[7] = qHTS of pediatric cancer cell lines to identify multiple opportunities for drug repurposing: Primary screen for MG 63 (6-TG R) cells (AID 1347105); also: potency is read from the fitted curve at half-maximal effect; nearly all actives have a fitted effect of over 50% in size
In short: as §1

[8] = qHTS of pediatric cancer cell lines to identify multiple opportunities for drug repurposing: Confirmatory screen for SK-N-MC cells (AID 1347111);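 also: potency is read from the fitted curve at half-maximal effect; cells exposed to compound for 48 h before the readout; nearly all actives have a fitted effect of over 70% in size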
In short: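 Metabolically active cells were quantified by ATP-dependent luminescence (CellTiter-Glo, 15 min at room temperature) following 48 h treatment. Cells had been plated at 500-1,000 per well and settled for 5 h beforehand.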

[9] = qHTS of pediatric cancer cell lines to identify multiple opportunities for drug repurposing: Confirmatory screen for NB1643 cells (AID 1347109); also: nearly all actives have a fitted effect of over 45% in size; also: potency is read from the fitted curve at half-maximal effect
In short: as §2

[10] = qHTS of pediatric cancer cell lines to identify multiple opportunities for drug repurposing: Confirmatory screen for A673 cells (AID 1347110);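 also: potency is read from the fitted curve at half-maximal effect; cells exposed to compound for 48 h before the viability read; nearly all actives have a fitted effect of over 65% in size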
In short: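 Concentration-response curves came straight from titrations: 11 points (0.78 nM to 46 µM) for MIPE and several concentrations (0.59 nM to 46 µM) for NPC in primary, 11 points in follow-up. Readout: ATP luminescence at 48 h.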

SMILES | Potency [1] | Potency [2] | Potency [3] | Potency [4] | Potency [5] | Potency [6] | Potency [7] | Potency [8] | Potency [9] | Potency [10]
Cc1ncc(-c2ccnc(Nc3ccc(S(C)(=O)=O)cc3)n2)n1C(C)C | 3.85 µM (active) | 6.62 µM (active) | inactive | inactive | 5.9 µM (active) | 3.29 µM (active) |  |  |  | 
CC(C)NC[C@@H](C(=O)N1CCN(c2ncnc3c2[C@H](C)C[C@H]3O)CC1)c1ccc(Cl)cc1 | 0.193 µM (active) | 1.18 µM (active) |  |  | 0.332 µM (active) | inactive | 3.72 µM (active) | 2.93 µM (active) |  | 
Cc1ccccc1C(=O)Nc1ccc(C(=O)N2CCCC(O)c3cc(Cl)ccc32)c(C)c1 (stereo unspecified) | inactive | inactive | inactive |  | inactive |  |  |  |  | 
Cc1noc(-c2ccc(CSCCC(=O)O)cc2)c1NC(=O)OC(C)c1ccccc1Cl (stereo unspecified) | inactive | inactive | inactive | inactive |  |  |  |  |  | 
COc1cccc2c1C(=O)c1c(O)c3c(c(O)c1C2=O)C[C@@](O)(C(=O)CO)C[C@H]3O[C@H]1C[C@H](N)[C@H](O)[C@H](C)O1 | 0.611 µM (active) | 0.833 µM (active) |  | inactive |  | 1.47 µM (active) |  | 0.414 µM (active) | 0.522 µM (active) | 0.928 µM (active)
COc1cc(O)c2c(c1)C1OC1C[C@H](O)[C@H](O)C(=O)C=CC[C@H](C)OC2=O (stereo partly specified) | 19.3 µM (active) | 2.35 µM (active) |  |  | 11.8 µM (active) | 16.5 µM (active) | 18.7 µM (active) | 9.27 µM (active) | 4.65 µM (active) | 11.7 µM (active)
CCc1cnn2c(NCc3ccc[n+]([O-])c3)cc(N3CCCC[C@@H]3CCO)nc12 | 0.0343 µM (active) | 0.0332 µM (active) |  | inactive |  | inactive |  |  |  | 
CCCCCN=C(N)NN=Cc1c[nH]c2ccc(OC)cc12 | 9.68 µM (active) | 18.7 µM (active) |  | inactive |  |  |  |  |  | 
FC(F)c1nc2ccccc2n1-c1nc(N2CCOCC2)nc(N2CCOCC2)n1 | 0.0769 µM (active) | 0.418 µM (active) |  |  | 1.48 µM (active) | 1.04 µM (active) | 0.187 µM (active) | 0.737 µM (active) | 1.47 µM (active) | 
C[C@@H](Oc1ccc2[nH]nc(C=Cc3cnn(CCO)c3)c2c1)c1c(Cl)cncc1Cl | 7.69 µM (active) | 18.7 µM (active) |  |  | 14.8 µM (active) | 23.3 µM (active) | 18.7 µM (active) | 2.61 µM (active) | 0.657 µM (active) | 1.31 µM (active)
C#CCC(Cc1cnc2nc(N)nc(N)c2n1)c1ccc(C(=O)N[C@@H](CCC(=O)O)C(=O)O)cc1 (stereo partly specified) | 0.109 µM (active) | 0.0743 µM (active) |  |  | inactive | 0.104 µM (active) |  | 0.0522 µM (active) | inactive | 0.0657 µM (active)
CC(=O)NCC(=O)N1[C@H]2CC[C@H]1c1cc(Nc3ncc(C(F)(F)F)c(NC4CCC4)n3)ccc12 | 0.344 µM (active) | 2.35 µM (active) |  |  | 1.48 µM (active) | 16.5 µM (active) | 2.35 µM (active) | 0.0827 µM (active) |  | 4.14 µM (active)
CNC(=O)c1cccc(-c2ccc3c(N4CCOC[C@H]4C)nc(N4CCOC[C@H]4C)nc3n2)c1 | 0.0685 µM (active) | 0.148 µM (active) |  |  |  |  | 0.0296 µM (active) | 1.04 µM (active) |  | 1.47 µM (active)
COc1cccc2c1C(=O)c1c(O)c3c(c(O)c1C2=O)C[C@@](O)(C(C)=O)C[C@H]3O[C@H]1C[C@H](N)[C@H](O)[C@H](C)O1 | 0.344 µM (active) | 0.0743 µM (active) |  |  | 0.0469 µM (active) | 1.31 µM (active) | 0.372 µM (active) | 0.165 µM (active) | 0.165 µM (active) | 0.414 µM (active)
c1ccc(CNc2nc(NCc3ccccc3)c3ccccc3n2)cc1 | 30.6 µM (active) | 16.6 µM (active) |  | 23.5 µM (active) | 18.7 µM (active) |  |  |  |  | 
CCOC(=O)N1CCN([N+]([O-])=NOc2ccc([N+](=O)[O-])cc2C#N)CC1 | 3.43 µM (active) | 4.69 µM (active) |  | inactive |  |  |  | 3.29 µM (active) | 3.69 µM (active) | 2.61 µM (active)
FC(F)(F)c1ccc(Nc2nc3ccc(Oc4ccnc(-c5ncc(C(F)(F)F)[nH]5)c4)cc3[nH]2)cc1 | 24.3 µM (active) | 18.7 µM (active) | inactive |  |  |  |  |  |  | 
COc1cc(C)c(C=CC(C)=CC=CC(C)=CC(=O)O)c(C)c1C | 1.72 µM (active) | inactive |  | inactive |  |  |  |  |  | 
COc1cc2ncnc(Nc3cccc(Br)c3)c2cc1OC | 15.3 µM (active) | 0.935 µM (active) | inactive |  |  |  |  | 11.7 µM (active) | 18.5 µM (active) | 14.7 µM (active)
